The values that follow come from the supplement of paper PMC6555819.

Test in all cases: PBM binding z-score (relative to random genomic background probes); higher = stronger binding; sequences stand for … in GC…GCGATTGACAGCGTAGAATGAAGG
Experiment [1] relates to FXR:RXRa (NR concentration 270 nM, RXRa partner concentration 90 nM). In a few lines: (§1)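 Regression normalization was applied to scanned fluorescence from custom Agilent 4×180K protein-binding microarrays. Before scanning, arrays were incubated 1 h with ligand-free nuclear receptor dimers, and binding was detected with antibodies against each partner (one per run). Binding z-scores use the random background probes as reference.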

Experiment [2] deals with LXRa:RXRa (NR concentration 270 nM, RXRa partner concentration 90 nM). In a few lines: as §1
In experiment [3] the test system is LXRa homodimer (NR concentration 270 nM). The procedure, abridged: as §1
The test system of experiment [4] is LXRb:RXRa (NR concentration 270 nM, RXRa partner concentration 90 nM). In a few lines:
as §1

Experiment [5] has as its system LXRb homodimer (NR concentration 270 nM). The procedure, abridged: as §1
In experiment [6] the test system is PPARa:RXRa (NR concentration 270 nM, RXRa partner concentration 90 nM). In a few lines:
as §1

Experiment [7] has as its system PPARg:RXRa (NR concentration 180 nM, RXRa partner concentration 90 nM). The procedure, abridged:
as §1

Experiment [8] has as its system PPARg:RXRa 270nM:90nM, anti-RXR (NR concentration 270 nM, RXRa partner concentration 90 nM). The procedure, abridged:
as §1

Experiment [9] deals with PPARg:RXRa 30nM:10nM, anti-RXR (NR concentration 30 nM, RXRa partner concentration 10 nM). The procedure, abridged:
as §1

For experiment [10], the system named is PPARg:RXRa 90nM:30nM, anti-RXR (NR concentration 90 nM, RXRa partner concentration 30 nM). In a few lines: as §1
For experiment [11], the system named is PPARg:RXRa DBDmut IVT, anti-RXR (DBD mutation: RXRa K156A/R161A, NR concentration 270 nM, RXRa partner concentration 90 nM). The procedure, abridged:
as §1

Experiment [12] relates to PPARg:RXRa IVT, anti-PPARg (NR concentration 270 nM, RXRa partner concentration 90 nM). The procedure, abridged:
as §1

The test system of experiment [13] is PPARg DBDmut:RXRa IVT, anti-PPARg (DBD mutation: PPARg1 K132A/R137A, NR concentration 270 nM, RXRa partner concentration 90 nM). The procedure, abridged: as §1
For experiment [14], the system named is PPARg DBDmut IVT, anti-PPARg (DBD mutation: PPARg1 K132A/R137A, NR concentration 270 nM). In a few lines:
as §1

Experiment [15] deals with PPARg homodimer (NR concentration 180 nM). The procedure, abridged: as §1
Experiment [16] deals with PXR:RXRa (NR concentration 270 nM, RXRa partner concentration 90 nM). The procedure, abridged: as §1
The subject of experiment [17] is PXR homodimer (NR concentration 270 nM). The procedure, abridged:
as §1

The subject of experiment [18] is RARa:RXR (NR concentration 270 nM, RXRa partner concentration 90 nM). In a few lines: as §1
Experiment [19] deals with RARa homodimer (NR concentration 270 nM). The procedure, abridged: as §1
Experiment [20] relates to RARb:RXRa (NR concentration 270 nM, RXRa partner concentration 90 nM). The procedure, abridged:
as §1

For the sequence ATACGAAGGTGATCGTGAGGTCGTTGATACTAAC, the PBM binding z-score in experiment [1] was 1.79; in [2] it was 1.18; in experiment [3], 0.283; in experiment [4], 0.729; in [5] it was -0.403; in [6] it was 1.47. Besides, the PBM binding z-score is 0.5 in experiment [7]; 0.532 in [8]; 0.382 in experiment [9]; 0.531 in experiment [10]; 0.525 in [11]; 0.827 in experiment [12]. Moreover, the PBM binding z-score in experiment [13] is 0.418; in experiment [14], -0.452; in experiment [15] it was 0.589; in experiment [16] it was 2.82; in experiment [17] it was 1.23; in experiment [18] it was 2. Further, the values for the PBM binding z-score in experiment [19] and in experiment [20] were 0.134 and 1.29, respectively.
In the case of CCTATTAGTTGACCCTAAGGGCAACCGAAGCTCG, the PBM binding z-score in experiment [1] was determined as 4.38; in [2], 3.57; in experiment [3] it was 1.02; in [4] it was 3.56; in experiment [5], 1.04; in experiment [6], 4.53. For the same sequence, the PBM binding z-score in [7] worked out at 1.6; in experiment [8], 3.34; in experiment [9], 0.981; in [10], 2.19; in [11], 0.775; in experiment [12], 1.82. Besides, the PBM binding z-score worked out at 0.412 in experiment [13]; 0.556 in [14]; 3.19 in [15]; 4.25 in experiment [16]; 1.16 in experiment [17]; 4.62 in [18]. Besides, the PBM binding z-score in experiment [19] was determined as 2.32; in experiment [20], 2.93.
As to TCTCGGAGTACACGAAAGGTCAGAGCTCGACATC, the PBM binding z-score is 2.31 in experiment [1]; 3.69 in experiment [2]; 2.03 in experiment [3]; 3.2 in experiment [4]; -0.426 in experiment [5]; 3.55 in experiment [6]. In addition, the PBM binding z-score turned out to be 1.78 in [7]; 3.53 in experiment [8]; 2.52 in experiment [9]; 3.11 in experiment [10]; 1.42 in experiment [11]; 1.77 in experiment [12]. For the same sequence, the PBM binding z-score was 0.689 in experiment [13]; 0.21 in [14]; 1.29 in experiment [15]; 4 in experiment [16]; -0.3 in experiment [17]; 4.04 in [18]. The PBM binding z-score in experiment [19] is -0.148; in [20], 3.79.
On to CAAACTAGGTCACGAAAGGTCATAGTCGAATGAC, for which the PBM binding z-score in experiment [1] was found to be 7.43; in experiment [2] it was 7.78; in experiment [3] it was 7.34; in experiment [4], 6.95; in experiment [5] it was 2.21; in experiment [6] it was 6.37. The PBM binding z-score worked out at 10.5 in experiment [7]; 8.43 in experiment [8]; 7.64 in experiment [9]; 8.8 in experiment [10]; 8.9 in [11]; 9.17 in [12]. Also, the PBM binding z-score in experiment [13] stood at 2.98; in experiment [14], 2.98; in experiment [15], 6.62; in [16] it was 6.74; in [17] it was 2.77; in experiment [18], 7.32. The values for the PBM binding z-score in experiment [19] and in experiment [20] were 3.5 and 5.58, respectively.
For TCGAGTGGGTTAGTCGGGGCATTCAGCCAACATA, the PBM binding z-score in experiment [1] was 0.26; in [2], 0.197; in [3], 0.0739; in experiment [4] it was 0.985; in experiment [5], -0.295; in experiment [6], 0.659. The PBM binding z-score in experiment [7] was -0.439; in experiment [8] it was 0.869; in [9] it was 0.979; in experiment [10], 0.719; in experiment [11], 1.67; in experiment [12], 1.4. Also, the PBM binding z-score in experiment [13] is 0.134; in experiment [14] it was -0.527; in experiment [15], 0.359; in experiment [16], 0.291; in [17], 0.241; in [18], 0.255. Further, the results for the PBM binding z-score in [19] and in experiment [20] were 0.0202 and 0.514, respectively.
As to TCATATATGTAAATGCTAGGTGAAAGTCCGATCT, the PBM binding z-score in [1] was 0.494; in [2] it was 0.5; in experiment [3], 0.273; in experiment [4], 0.561; in experiment [5], 0.139; in experiment [6], 0.627. Moreover, the PBM binding z-score in experiment [7] was 0.741; in experiment [8], 1.86; in experiment [9], 3.23; in experiment [10], 2.59; in experiment [11], 2.12; in experiment [12], 0.736. Further, the PBM binding z-score in experiment [13] is 1.47; in experiment [14], 0.87; in experiment [15] it was -0.136; in experiment [16], 0.601; in experiment [17] it was 0.0676; in experiment [18], 0.644. Further, the PBM binding z-score in experiment [19] amounted to 0.525; in experiment [20], 0.329.
Consider TCTTGTGGATCAAAGGTTAAGAAAGCCGAAGCCT, for which the PBM binding z-score in experiment [1] came to 1.78; in [2], 1.88; in experiment [3] it was 0.101; in experiment [4], 2.08; in [5], 0.0498; in [6] it was 4.58. Also, the PBM binding z-score in experiment [7] worked out at 7.94; in experiment [8], 7.64; in [9] it was 7.24; in experiment [10], 8.31; in experiment [11], 1.84; in [12], 3.48. Further, the PBM binding z-score is 0.81 in [13]; -0.181 in [14]; 1.3 in experiment [15]; 1.98 in experiment [16]; -0.205 in [17]; 2.8 in experiment [18]. In addition, the values for the PBM binding z-score in experiment [19] and in [20] were 0.693 and 1.82, respectively.
